Compound activity: PubChem, NMMLSC
This is a sample that favours compounds with a hit; in the whole collection about 1.9% have one here.
VLA-4 agonist: enhancers of LDV-FITC binding to VLA-4 integrin, primary screen, Jurkat cells, flow cytometry; Integrin alpha-4 (Homo sapiens), P13612; 24,000 tested, under 10 active; activation, % at 10 µM (by protocol);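 active means fluorescent ligand binding to cells raised by more than 40% of the manganese-induced maximum; inconclusive means compound's own fluorescence above 85% of the ligand control signal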
Autofluor Jurkat: compound autofluorescence on Jurkat cells, primary screen, artefact control for VLA-4 allosteric ligand project, cell-based, flow cytometry. hits give high values; 1 = vehicle-only cell background. fluorescence ratio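 (tested at 10 µM compound in the well)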. 0.61% of 24,000 active;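 active means fluorescence ratio above 2.44, which is 1 plus 3 SD of all ratios; inconclusive means signal too bright to measure linearly, ratio around 10 or more; inactive means fluorescence ratio below 2.44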;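 further: green fluorescence of cells measured with 488 nm excitation and 530 nm emission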
VLA-4 antagonist: inhibitors of LDV-FITC binding to Mn2+-activated VLA-4, primary screen, Jurkat cells; LDV-FITC binding with Mn2+, flow cytometry; 100% = Mn2+-driven binding gain fully reversed; inhibition, % at 10 µM (by protocol); 0.2% of 24,000 active; Integrin alpha-4 (Homo sapiens), P13612;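 active means inhibition above 50%; inconclusive means compound itself fluorescent, judged against control cell fluorescence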
FPRL1 ligand: human FPRL1 ligands by binding competition, primary screen, cell-based, FPR counter-screen, flow cytometry | inhibition, % (concentration not given with the values) | 0.3% of 24,000 active | AID 441, 2006 | N-formyl peptide receptor 2 (Homo sapiens), P25090 | FPRL1-expressing cells, fluorescent ligand binding inhibition
Proteasome disasm: inhibitors of ATP-driven 26S proteasome dissociation, primary screen, biochemical, bead-based flow cytometry, GFP-tagged proteasome; inhibition of disassembly, % (test concentration not listed); 0.2% of 24,000 active; anti-FLAG beads, GFP-proteasome disassembly;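 active means inhibition of disassembly above about 33%, limit read from the data; inconclusive means likely self-fluorescent, control bead median signal at least 40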;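 further: higher percent means more bead fluorescence retained so stronger block of disassembly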
FPR binder: human FPR ligands by binding competition, primary screen, cell-based, FPRL1 counter-screen, flow cytometry | fMet-Leu-Phe receptor (Homo sapiens), P21462 | FPR-expressing cells, fluorescent ligand binding | inhibition, % (no concentration beside the values) | 0.74% of 24,000 active
Large screens that a line does not name were inactive. Unless noted, no stated cut-off is given here; in the data, active means inhibition above about 30%; inconclusive means no clear call, values can overlap the other calls; inactive means below that.

COc1ccccc1N1CCN(c2nc(-c3ccccc3)cc(C(F)(F)F)n2)CC1	none (no result: FPRL1 ligand)
Cc1[nH]n2c(=O)c(C#N)c(-c3ccccc3)nc2c1-c1ccccc1	FPR binder 89.8 (no result: VLA-4 agonist, Autofluor Jurkat, VLA-4 antagonist, Proteasome disasm)
CCOC(=O)c1c(C)oc2c1c(/C=N/c1ccccn1)c(O)c1ccccc12	VLA-4 agonist inconclusive, Autofluor Jurkat 8.86, VLA-4 antagonist inconclusive, Proteasome disasm inconclusive (no result: FPRL1 ligand, FPR binder)
COc1ccc(C2CNC(=O)C2)cc1OC1CCCC1 (centres undefined)	none
COc1ccccc1-c1nnc(NC(=O)c2ccc(S(=O)(=O)N(C)C)cc2)o1	VLA-4 agonist inconclusive, Autofluor Jurkat 5.14, VLA-4 antagonist inconclusive
O=C(Nc1ccon1)c1cnc2sccn2c1=O	VLA-4 agonist inconclusive, Autofluor Jurkat 2.49, VLA-4 antagonist inconclusive
Cc1nc(SCC(=O)c2c[nH]c3ccccc23)n[nH]1	VLA-4 agonist inconclusive, Autofluor Jurkat 3.39, VLA-4 antagonist inconclusive
CCCCC1(Cc2ccc([N+](=O)[O-])cc2)C(=O)N(c2ccccc2)N(c2ccccc2)C1=O	none (no result: Autofluor Jurkat, FPRL1 ligand, Proteasome disasm, FPR binder)
CCCCC1C(=O)N(c2ccccc2)N(c2ccccc2)C1=O	VLA-4 antagonist 80.0, FPR binder 50.2
Cc1cc(N2C(=O)C(=O)/C(=C(/O)c3ccc(F)cc3)C2c2cccc(Br)c2)no1 (centres undefined)	none (no result: VLA-4 agonist, Autofluor Jurkat, VLA-4 antagonist, Proteasome disasm)
CCCCOC(=O)n1c(SCC(=O)N(CC)CC)nc2ccccc21	none
COc1ccc(OC)c(NC(=O)C2C3CCC(C3=C(C)C)C2C(=O)O)c1 (centres undefined)	FPR binder 38.3 (no result: VLA-4 agonist, Autofluor Jurkat, VLA-4 antagonist, Proteasome disasm)
COc1ccc2c(CC(=O)Nc3ccc(OC)c(NS(=O)(=O)c4ccc(F)cc4)c3)coc2c1	none
Cc1cccc(NC(=O)c2cnc3sccn3c2=O)n1	none
Cn1c(=O)c2c(nc(Sc3n[nH]c(N)n3)n2Cc2ccccc2Cl)n(C)c1=O	none
Cc1ccc(/C(O)=C2\C(=O)C(=O)N(c3cc(C)on3)C2c2cccc(Br)c2)cc1 (centres undefined)	FPR binder 40.2 (no result: VLA-4 agonist, Autofluor Jurkat, VLA-4 antagonist, Proteasome disasm)
CC1(C)COCN1S(=O)(=O)c1ccc(C(=O)Nc2nnc(-c3ccc(Cl)s3)o2)cc1	none
CCN(Cc1ccccc1)S(=O)(=O)c1ccc(C(=O)Nc2nnc(-c3ccccc3OC)o2)cc1	VLA-4 agonist inconclusive, VLA-4 antagonist inconclusive
C=CCn1c(SCCCC)nc(O)cc1=O	FPR binder 56.0
O=C(NC(c1ccccc1)c1ccccc1)C1CCCN(S(=O)(=O)c2cnc[nH]2)C1 (centres undefined)	none
C=C(CC)C(=O)c1ccc(OCC(=O)O)c(Cl)c1Cl	none
O=C(Nc1nnc(-c2ccccc2Cl)o1)c1ccc(S(=O)(=O)N2CCCCCC2)cc1	FPR binder 31.4
CCc1nnc(NC(=O)c2ccc(S(=O)(=O)N(CCOC)CCOC)cc2)o1	VLA-4 agonist inconclusive, Autofluor Jurkat 3.61, VLA-4 antagonist inconclusive
CCOC(=O)N1CCC(Nc2c(N3CCN(c4cccc(C(F)(F)F)c4)CC3)c(=O)c2=O)CC1	none
COc1ccc(-c2cc(C(F)(F)F)nc(N3CCCCC3)n2)cc1OC	FPRL1 ligand 33.2
COc1cccc2c1C(=O)c1c(O)c3c(c(O)c1C2=O)C[C@@](O)(C(=O)CO)C[C@@H]3O[C@H]1C[C@H](N)[C@H](O)[C@H](C)O1	VLA-4 agonist inconclusive, Autofluor Jurkat 6.26, VLA-4 antagonist inconclusive, Proteasome disasm inconclusive
COc1ccc(-c2cc(C(F)(F)F)nc(N3CCN(c4ccccc4)CC3)n2)cc1OC	FPR binder 68.4
CCCCCNC(=O)CCn1c(=O)oc2ccccc21	none
CCCCCOC(=O)Cn1c(=O)oc2ccccc21	FPR binder 30.8
O=c1[nH]c(/C(=N\O)c2ccccc2)no1	none
COc1ccc(-c2cc(C(F)(F)F)nc(N3CCN(C)CC3)n2)cc1OC	none (no result: VLA-4 agonist, Autofluor Jurkat, VLA-4 antagonist, Proteasome disasm)
COc1c(S(=O)(=O)n2nc(C)cc2C)ccc(Cl)c1Cl	none
Cc1[nH]n2c(=O)c3c(nc2c1-c1ccc(Cl)cc1)CCC3	FPR binder 50.6 (no result: VLA-4 agonist, Autofluor Jurkat, VLA-4 antagonist, Proteasome disasm)
Cc1[nH]n2c(=O)cc(C(C)C)nc2c1-c1ccccc1	none (no result: VLA-4 agonist, Autofluor Jurkat, VLA-4 antagonist, Proteasome disasm)
COc1ccc(-c2nnc(NC(=O)c3ccc(S(=O)(=O)N4COCC4(C)C)cc3)o2)cc1	VLA-4 agonist inconclusive, Autofluor Jurkat 6.27, VLA-4 antagonist inconclusive
Cc1[nH]n2c(=O)c3c(nc2c1-c1ccccc1)CCC3	FPR binder 40.2 (no result: VLA-4 agonist, Autofluor Jurkat, VLA-4 antagonist, Proteasome disasm)
CCc1cccc(NC2c3ccccc3C(=O)N2c2cccnc2)c1 (centres undefined)	none
